# MITF primary: blocks human microphthalmia-associated transcription factor. O75030. AlphaScreen MITF homodimerization, bead proximity signal. inhibition, % at 2.6 µM. 0.91% of 650,000 active; in the data active = inhibition above about 50%;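 note: 0% = vehicle wells with protein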
# Target sequence (O75030 whole entry, looked up): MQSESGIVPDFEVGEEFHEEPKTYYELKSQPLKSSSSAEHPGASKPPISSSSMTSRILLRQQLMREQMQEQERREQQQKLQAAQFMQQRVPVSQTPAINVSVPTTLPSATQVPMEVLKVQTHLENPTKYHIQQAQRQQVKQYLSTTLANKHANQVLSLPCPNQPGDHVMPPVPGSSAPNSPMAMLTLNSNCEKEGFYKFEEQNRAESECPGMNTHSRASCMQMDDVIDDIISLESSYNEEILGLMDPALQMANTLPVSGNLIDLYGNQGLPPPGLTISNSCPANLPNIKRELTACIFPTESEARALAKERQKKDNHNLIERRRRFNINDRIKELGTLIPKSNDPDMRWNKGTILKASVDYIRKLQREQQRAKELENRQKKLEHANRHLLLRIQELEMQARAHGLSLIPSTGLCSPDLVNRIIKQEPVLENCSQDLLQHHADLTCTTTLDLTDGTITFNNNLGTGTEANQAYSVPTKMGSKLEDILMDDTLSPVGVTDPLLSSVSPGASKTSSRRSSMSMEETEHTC
# GPR151 activ: activators of human GPR151. PathHunter beta-arrestin GPR151 cells, luminescence. activation, % at 11.2 µM. 1% of 650,000 active. AID 1508602. Q8TDV0; in the data active = activation above about 4.9%;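 note: 0% = median of compound wells and 100% = cells with positive control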
# FBW7 activator: activators of human E3 ligase FBW7. AlphaScreen FBW7–phospho-cyclin E peptide binding, activator screen. 0.13% of 650,000 active. Q969H0. normalized activity (activation), % at 26.1 µM; in the data active = normalized activity above about 1.9%;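 note: purified mutant Fbw7 with reduced substrate affinity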
# TEAD-YAP block: TEAD-YAP interaction inhibition; inhibition, % at 9.12 µM; 1.4% of 640,000 active; HEK-TIYL cells, TEAD-Gal4/YAP UAS-luciferase luminescence; in the data active = inhibition above about 32%;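 note: 0% = median of test compound wells and 100% = reference inhibitor wells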
# MITF inh conf: human MITF inhibition, confirmation; shares compounds with MITF primary; inhibition, % at 2.6 µM; 16% of 4,700 active; AlphaScreen MITF homodimerization, biotin/His-MITF beads;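 active = inhibition above a cutoff derived from the DMSO control wells, cut at about 28% in these data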;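 note: 0% = MITF dimer wells with DMSO only; inhibitors lower the bead chemiluminescence by keeping MITF from dimerizing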
# AS interf DR: optically interferes with AlphaScreen signal in dose response; 6% of 480 active; AID 1259373; shares compounds with MITF primary; IC50, µM; AlphaScreen optical interference counterscreen, cell-free; call rule not given here
# AlphaScreen intf2: counter-screen: compounds optically interfering with AlphaScreen | shares compounds with MITF primary | LysRS AlphaScreen counterscreen, signal interference, triplicate | inhibition, % at 2.6 µM | 7.6% of 4,700 active;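 active = inhibition above a cutoff derived from the DMSO control wells, cut at about 30% in these data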
# * hit, by the source's call; . = not tested or not shown. The list is not random: actives were taken first. Their share in the collection is about 3.5%.
SMILES,MITF primary,GPR151 activ,FBW7 activator,TEAD-YAP block,MITF inh conf,AlphaScreen intf2,others
COc1ccc(COCC(O)CNCCCn2ccnc2)cc1 (stereo not given),83*,-4,0,-1,8,-10,
Cc1nc([N+](=O)[O-])cn1CC(=O)Nc1ccc(F)c(Cl)c1,53*,2,0,12,-6,-4,
Cc1csc(NC(=O)CSc2nnc(-c3cccnc3)n2-c2cccc(C)c2C)n1,-4,0,0,13,.,.,
Cc1cccnc1NCc1ccc(O)c2ncccc12,64*,1,-1,-4,52*,91*,
COc1ccc(CNC(=O)CCSC)cc1OC,-5,-1,0,2,.,.,
O=C(NCc1cccnc1)c1ccnc(-c2cccs2)c1,51*,0,0,9,30*,-3,AS interf DR=>6.9
O=C(c1cccnc1)N1CCN(Cc2cccc(Oc3ccccc3)c2)CC1,70*,-1,0,10,-5,3,
CC(=O)C1=C(O)C(=O)N(CCCN2CCOCC2)C1c1ccccc1 (stereo not given),-16,0,0,0,.,.,
CC(=C/C(=O)O)/C=C/c1ccoc1,75*,0,-1,9,57*,10,AS interf DR=>9.7
COc1ccc(-c2nnc(SCC(=O)/C(C#N)=C(\C)N)n2CC(C)C)cc1,-6,0,0,4,.,.,
COc1ccc(-c2noc(N(C)CC(=O)N3CCN(c4cccc(Cl)c4)CC3)n2)cc1,0,-1,0,-4,.,.,
Cc1ccccc1-c1nc2ccccc2[nH]1,24,-2,0,-53,.,.,
CCn1cc(/C=C(\NC(=O)c2ccc(OC)cc2)C(=O)NC(C)C)c2ccccc21,-16,2,0,-3,.,.,
Cc1ccc(NC(=O)CSc2nc3c(cc2C#N)CCCC3)cc1,13,0,0,-9,.,.,
O=[N+]([O-])c1ccc(-c2nc(-c3ccccc3Cl)no2)cc1,-7,1,0,0,.,.,
COc1cc(Nc2nc(SCC(=O)NCC3CCCO3)nc3ccccc23)cc(OC)c1 (stereo not given),60*,0,0,5,-12,-8,
COC(=O)c1ccccc1NC(=O)c1ccccc1OC,6,1,0,3,.,.,
CCOc1ccc(OCCCCN2CCN(C)CC2)cc1,86*,2,0,-7,7,7,
CNc1oc(-c2ccco2)nc1S(=O)(=O)c1ccc(Br)cc1,74*,1,0,-4,6,11,
COc1ccc(OC)c(S(=O)(=O)N(C)CC(=O)Nc2ccccc2F)c1,51*,-1,0,-1,20,8,
O=C1CSc2ccc(S(=O)(=O)N3CCCC3)cc2N1,116*,0,0,2,10,9,
COc1cc2c(cc1OC)C(COc1ccc(F)cc1)N(C(=O)C1CC1)CC2 (stereo not given),0,-1,0,-12,.,.,
COc1ccc(CNS(=O)(=O)c2ccc3[nH]cc(C(=O)O)c(=O)c3c2)cc1,24,-1,0,8,.,.,
COc1ccc(CN2CCN(Cc3ccc(OC)cc3OC)CC2)cc1,65*,0,0,1,5,13,
c1ccc(CCCN2CCN(C3C4CC5CC(C4)CC3C5)CC2)cc1 (stereo not given),70*,-1,0,4,2,7,
SMILES,MITF primary,GPR151 activ,FBW7 activator,TEAD-YAP block,MITF inh conf,AlphaScreen intf2,others
Cc1c(-c2ccccc2)c(=O)oc2ccc(O)cc12,80*,-1,0,-3,10,10,
O=[N+]([O-])c1c(Cl)cc(O)c2c1C1C=CCC1C(c1ccc(Cl)cc1)N2 (stereo not given),32,1,0,14,.,.,
O=C(Oc1ccc(OC(=O)c2ccccc2)cc1)c1ccccc1,0,0,0,-4,.,.,
Brc1c(OCCCCn2ccnc2)ccc2ccccc12,78*,-2,0,-20,-11,-3,
CSc1cccc2sc(NC(=O)c3ccccc3)nc12,3,1,1,-28,.,.,
Cc1cc2c(c(=O)[nH]1)C(=O)O/C2=C\c1ccco1,61*,0,-1,0,62*,5,AS interf DR=>9.3
N#Cc1c(-c2ccco2)cc(-c2ccco2)nc1N,85*,-1,-1,5,73*,20,AS interf DR=>6.5
CCN(CC)C(=O)CSc1nc2c(sc(=S)n2CCc2ccccc2)c(=O)n1-c1c(C)cccc1C,3,1,0,-6,.,.,
Cc1ncc(CO)c(/C=N/NC(=O)c2ccc(Cl)c(Cl)c2)c1O,-6,0,-1,-1,.,.,
CC1CC(C)CN(S(=O)(=O)c2ccc(C(=O)Nc3sc4c(c3C(N)=O)CCCCC4)cc2)C1 (stereo not given),71*,-1,0,5,-5,-4,
Cc1ccc(S(=O)(=O)Nc2c(C)cc(O)c(S(=O)(=O)c3ccc(C)cc3)c2C)cc1,4,-1,0,3,.,.,
O=C(O)/C=C/c1cccc(-c2cnn3c(NCCc4ccccn4)ccnc23)c1,53*,0,0,3,3,15,
CCn1c2ccccc2c2cc(CN3CCN(S(=O)(=O)c4ccc(F)cc4)CC3)ccc21,27,0,0,7,.,.,
O=C(CNCCc1ccc(Cl)cc1)Nc1ccc(C(=O)N2CCCCC2)cc1,58*,0,0,6,9,21,
c1ccc(Oc2cccc(OCCN3CCNCC3)c2)cc1,71*,0,0,-12,13,-6,
CCOC(=O)c1c(-c2ccccc2)csc1NC(=O)CC,-14,0,0,-2,.,.,
Cc1ccc(OCCNCCC(=O)O)cc1,57*,-2,0,-8,-5,0,
Cc1nccn1Cc1ccc(O)c2ncccc12,82*,0,-2,10,103*,101*,
CC(C)[C@H](O)C(=O)N1CCN(c2ccc3[nH]ncc3c2)CC1,24,-1,0,0,.,.,
COCCCNC(=O)/C(C#N)=C/c1ccc(-c2ccc(Cl)c(C(=O)O)c2)o1,58*,0,0,1,46*,19,AS interf DR=>6.5
O=C(Nc1ccc(Br)cn1)c1ccc(Cl)c([N+](=O)[O-])c1,7,-1,0,4,.,.,
COc1ccccc1C(CC(=O)N1CCCC1)c1ccco1 (stereo not given),-215,1,0,10,.,.,
C=CCNC(=S)NNc1nc(N2CCCC2)nc(N2CCCC2)n1,3,0,0,7,.,.,

# Bioassay records from PubChem BioAssay.
